Compound activity from PubChem BioAssay.
TLR9-MyD88 inh: blocks human TLR9 binding to MyD88 | Q9NR96+Q99836 | CHO BLA complementation TLR9-MyD88, CCF4 FRET ratio | inhibition, % at 4.98 µM | hit rate 0.21% among 340,000 | AID 504734;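 active = inhibition above the mean over all tested compounds plus 3 SD, cut at about 21% in these data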;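 note: 0% = DMSO only wells and 100% = clavulanate BLA inhibitor control wells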
B2AR ag: human beta-2 adrenergic receptor agonism by FAP | P07550 | Am2.2-beta2AR cells, FAP receptor internalization, flow cytometry | response, % (no concentration beside the values) | hit rate 0.43% among 340,000 | AID 504454;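 active = response above a set limit, near 3 SD of response in nonfluorescent compounds, cut at about 42% in these data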
Target sequence (P07550 whole entry, looked up): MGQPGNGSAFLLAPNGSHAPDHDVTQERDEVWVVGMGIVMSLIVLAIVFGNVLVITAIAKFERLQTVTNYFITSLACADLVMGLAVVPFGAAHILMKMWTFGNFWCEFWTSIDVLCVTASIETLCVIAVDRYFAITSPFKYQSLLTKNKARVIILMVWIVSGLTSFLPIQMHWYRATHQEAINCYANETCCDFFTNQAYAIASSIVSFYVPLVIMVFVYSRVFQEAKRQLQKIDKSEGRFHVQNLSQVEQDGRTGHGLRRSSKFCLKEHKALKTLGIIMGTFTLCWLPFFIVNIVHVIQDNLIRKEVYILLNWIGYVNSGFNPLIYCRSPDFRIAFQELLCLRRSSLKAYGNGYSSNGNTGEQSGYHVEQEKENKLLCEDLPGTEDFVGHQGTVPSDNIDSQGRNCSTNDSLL
NOD2-RIPK2 inh: blocks binding of human NOD2 to RIPK2 | CHO BLA complementation NOD2-RIPK2, CCF4 ratio | AID 624267 | hit rate 0.38% among 360,000 | inhibition, % at 4.98 µM | O43353; in the data active = inhibition above about 21%;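 note: 0% = vehicle only and 100% = reference blocker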
NTR1 agonist: NTR1 (human) agonism; activation, % at 20 µM; P30989; AID 493036; NTR1-U2OS beta-arrestin-GFP spot imaging, agonist mode; hit rate 0.17% among 330,000;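 active = activation at or above 40% of the spot to cytoplasm intensity ratio, with at least 20 cells analyzed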;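 note: 0% = DMSO without peptide and 100% = 100 nM NTR1 peptide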
TLR4-MyD88 BLA: blocks binding of human TLR4 to MyD88; O00206+Q99836; HeLa CL3-4 TLR4/MyD88 BLA complementation, FRET ratio; inhibition, % at 8.4 µM; hit rate 0.18% among 200,000; in the data active = inhibition above about 25%;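 note: 0% = vehicle and 100% = reference inhibitor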
ABHD5 PLIN5 PPI: blocks binding of human ABHD5 to perilipin-5. Q00G26+Q8WTS1. Split G. princeps luciferase complementation, luminescence, 4 h. inhibition, % at 4 µM. hit rate 0.78% among 360,000. AID 602281;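 active = inhibition above the mean inhibition across every tested compound plus 3 SD, cut at about 22% in these data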;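 note: 0% = DMSO only wells and the 100% control is not disclosed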
ABHD5 PLIN5 conf: confirmation of human ABHD5-PLIN5 interaction inhibitors; shares compounds with ABHD5 PLIN5 PPI; biochemical ABHD5-PLIN5 interaction, luminescence; inhibition, % at 4 µM; hit rate 67% among 2,200; AID 651612; in the data active = inhibition above about 23%;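 note: 0% = DMSO vehicle wells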
HNF4 counter: active in HNF4 split-luciferase counter-screen for ABHD5-PLIN5 inhibitors; HNF4 dimerization, luminescence, biochemical; hit rate 77% among 2,200; inhibition, % at 4 µM; shares compounds with ABHD5 PLIN5 PPI;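 active = mean inhibition across replicate wells exceeding the computed hit threshold, cut at about 13% in these data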;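 note: light from luciferase halves that rejoin when HNF4 fusion proteins dimerize; 0% = DMSO only wells and the 100% control is not given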
Starred values were filed as active, the others as inactive; · = not tested or not shown; ! = not active in a repeat. Compounds with a hit are over-represented: about 1.5% of the library has one in this group of screens.

SMILES	TLR9-MyD88 inh	B2AR ag	NOD2-RIPK2 inh	NTR1 agonist	TLR4-MyD88 BLA	ABHD5 PLIN5 PPI	ABHD5 PLIN5 conf	HNF4 counter
CC(=O)Nc1cc(-c2cccc(F)c2)cn2c(-c3ccc(S(C)(=O)=O)cc3)cnc12	·	·	1	·	·	6	·	·
Cc1cccc(C)c1NC(=O)C(c1ccncc1)n1c(=O)c(-c2ccco2)nc2ccccc21 (centres undefined)	·	·	-9	·	·	56*	23*	12
O=C(C[n+]1cccc(CNC(=O)c2ccc(OC(F)F)cc2)c1)Nc1ccc(SC(F)F)cc1	7	-3	-7	-1	-19	29*	16	3
O=C(Cn1cc(/C=C\[N+](=O)[O-])c2ccccc21)Nc1ccccc1	7	84*	1	47*	·	27*	96*	83*
CC1(C(=O)NS(=O)(=O)c2ccc(Br)cc2)CCN1C(=O)CCc1cccs1 (centres undefined)	·	·	4	·	·	5	·	·
O=C1NC[C@H](CCCCN2C[C@H](Cc3ccccc3)N(CCc3ccc(O)cc3)C(=O)C2=O)N(CCC2CCCCC2)C1=O	·	·	4	·	·	-2	·	·
CCc1nc2c(OCC(=O)C(C)(C)C)cccn2c1N(C)C(=O)c1ccc(C)cc1	·	·	3	·	·	-3	·	·
COc1ccccc1/C=C1\C(=O)Nc2ccccc21	5	4	3	3	·	19	·	·
O=C(COC(=O)c1cc(-c2ccc(Cl)s2)nc2ccccc12)NCc1ccco1	-6	11	-4	4	-4	38*	59*	56*
COc1ccc(CCNC(=O)CCCn2c(=S)[nH]c3cc4c(cc3c2=O)OCO4)cc1OC	-8	·	-7	·	·	8	·	·
O=C(/C=C/c1ccccc1)CC(=O)c1ccccc1	-10	-5	-1	·	·	13	·	·
CC1(C(=O)Nc2nccs2)CCN1C(=O)C1(c2ccccc2)CC1 (centres undefined)	·	·	4	·	·	-2	·	·
O=C(OCC(=O)N1N=C(c2ccc(Cl)cc2)CC1c1ccco1)c1cncc(Br)c1 (centres undefined)	-6	-2	-6	0	·	35*	76*	89*
Nc1ccc(S(=O)(=O)c2ccc(N)nc2)cc1	·	·	-12	·	·	-1	·	·
O=[N+]([O-])c1cc(C(F)(F)F)ccc1NCCCCNS(=O)(=O)c1ccc(Cl)cc1	-14	-4	-7	20	-5	-2	·	·
C[C@@H](c1ccccc1)N1C[C@@H](COCc2ccccc2)Oc2cc(N3CC[C@H](O)C3)ccc2S1(=O)=O	·	·	-13	·	·	-7	·	·
COC(=O)c1ccc(COc2ccccc2/C=C(\C#N)C(=O)Nc2ccc(C)cc2)cc1	-3	8	4	19	-4	1	·	·
CCOC(=O)c1c(C)oc2c1c(CN1CCN(CCO)CC1)c(O)c1ccccc12	10	22	5	·	8	35*	63*	25*
O=C1CCC[C@@H]2C=C[C@H](c3ccc(Br)cc3)[C@H]3CCN1[C@@H]32	·	·	0	·	·	2	·	·
CCOC(=O)CSc1nnc(NCC(=O)OC(C)C)c(=O)[nH]1	0	-5	-6	0	-3	27*	48*	98*
CCC[C@@H](CN1CCC[C@H]1CN1C(N)=NC[C@@H]1Cc1ccccc1)N1C[C@@H]([C@H](C)CC)N(CCc2ccc(Cl)c(Cl)c2)C1=N	-6	2	-2	-2	·	26*	12	3
c1ccc(-n2cnc3ccccc32)nc1	-7	-17	5	2	·	-1	·	·
CCNC(=O)C1(C)CCN(Cc2noc(-c3c(C)noc3C)n2)C1 (centres undefined)	·	·	-15	·	·	-5	·	·
Cc1nn(CC(=O)Nc2ccccn2)c(C)c1[N+](=O)[O-]	-10	0	-9	1	-3	73*	2	-4
Cc1ccc(Cc2c(-c3ccco3)nc3ccc(C)cn23)cc1	·	·	8	·	·	37*	14	34*
SMILES	TLR9-MyD88 inh	B2AR ag	NOD2-RIPK2 inh	NTR1 agonist	TLR4-MyD88 BLA	ABHD5 PLIN5 PPI	ABHD5 PLIN5 conf	HNF4 counter
Cc1ccnc(NC(=S)NC(=O)/C=C/c2ccco2)c1	-12	14	-6	6	6	24*	2	11
CCCCCn1c(=NC(=O)c2ccco2)c(C(=O)OCC)cc2c(=O)n3ccccc3nc21	-7	-3	-5	7	-13	56*!	18	25*
CCCCCNC(=O)C(c1ccc(OC)cc1)n1c(=O)c(-c2ccco2)nc2ccccc21 (centres undefined)	·	·	0	·	·	71*	96*	62*
FC(F)(F)c1cc(-c2ccccc2)nc(-n2cc(Cl)cn2)n1	-8	-15	-9	6	7	-7	·	·
Clc1ccc(-n2nnnc2-c2cnc(-c3ccncc3)nc2-c2cccs2)cc1	-3	-1	-1	-1	-9	2	·	·
Brc1ccc2nc(-c3ccco3)c(Cc3ccccc3)n2c1	·	·	-3	·	·	59*	63*	95*
CCOC(=O)c1sc2nc(C)cc(-c3ccccc3)c2c1N	10	-36	16	5	9	-14	·	·
CCOC(=O)N1CCc2c(sc(NC(=O)CCS(=O)(=O)c3ccccc3)c2C(N)=O)C1	-14	1	-1	0	·	30*	24*	37*
O=C(NCc1ccccc1)c1cc(C2CCCN(S(=O)(=O)c3ccccc3)C2)on1 (centres undefined)	·	·	-7	·	·	-5	·	·
Clc1cccc(Cc2c(-c3ccco3)nc3ccc(Cl)cn23)c1	·	·	-5	·	·	71*	86*	102*
Cc1cc(C)cc(CC(=O)N2CCC2(C)C(=O)NS(=O)(=O)c2cccc(F)c2)c1 (centres undefined)	·	·	-6	·	·	2	·	·
CCCCN(CCCNC(=O)c1ccc2c(c1)NC(=O)CN2C)c1ccccc1	6	·	-2	·	·	70*	52*	72*
FC(F)(F)c1ccccc1Cc1c(-c2ccccc2)nc2ccc(Br)cn12	·	·	4	·	·	2	·	·
CC(C)(C)C(=O)/C(=C/c1ccncc1)n1cncn1	-1	5	15	-1	9	29*	51*	48*
CC1CCN(CCOc2cccc(Br)c2)CC1	8	-8	-3	4	-1	3	·	·
N=C1C=CC(=C(c2ccc(N)cc2)c2ccc(N)cc2)C=C1	3	-15	-19	·	·	34*	56*	60*
C=C1C(=O)CC2=C1[C@](Cc1ccc(F)cc1)(C(=O)OC)N(C(=O)c1ccccc1)C2	·	·	0	·	·	7	·	·
O=S(=O)(Nc1nc2ccccc2nc1NCc1ccco1)c1ccc(F)cc1	-2	9	8	1	·	25*	5	6
Cc1ccc2cccnc2c1NC(=S)NC(=O)c1ccccc1	-2	-51	0	1	-6	35*	14	32*
Cc1cc(NC2CCCCC2)nc(NCc2ccccc2)n1	-1	30	5	8	-5	15	·	·
CCn1c2ccccc2c2cc(NC(=O)CSc3nnc(C4CC4)n3Cc3ccco3)ccc21	2	6	-1	8	5	31*	11	25*
Cn1c(=N)n(CC(=O)c2ccc(F)cc2)c2ccccc21	0	-7	-4	1	·	-16	·	·
